Reference: PubChem BioAssay AID1159580 (chemical genetic matrix, 2015)
Hit rate of the full screen: of about 5,500 compounds, about 2,000 (36%) were called active. Inconclusive results (about 18%) are left out. Cut-off read from the data, not from the text of the source: active = normalized growth mostly below about 0.91 (no sharp cut-off); inconclusive = no clear call, values can overlap the other calls; inactive = mostly above about 0.92. The list shows a part of the results.

Assay: chemical genetic growth profiling, strain panel (AID 1159580);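 note: tested at 20 µM; growth read once vehicle control cultures reached saturation at 30 °C; 1 = growth at the plate median or of vehicle wells; lower values mean less growth of the strain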
Conditions: growth OD
[1] = S. cerevisiae deletion strains, locus YCL061C, strain MRC1, active compounds read low
[2] = S. cerevisiae deletion strains, locus YHR030C, strain SLT2, active compounds read low
[3] = S. cerevisiae deletion strains, locus YJL187C, strain SWE1, active compounds read low

Measured: normalized growth

O=C1NC(c2ccccc2Cl)Nc2ccccc21 (stereo not drawn)
inactive: S. cerevisiae deletion strains, locus YAL013W, strain DEP1, active compounds read low 0.997 | S. cerevisiae deletion strains, locus YBR229C, strain ROT2, active compounds read low 1 | [1] 0.992 | S. cerevisiae deletion strains, locus YDL101C, strain DUN1, active compounds read low 1.01 | S. cerevisiae deletion strains, locus YDL134C, strain PPH21, active compounds read low 1.01 | S. cerevisiae deletion strains, locus YDR150W, strain NUM1, active compounds read low 0.998 | S. cerevisiae deletion strains, locus YEL061C, strain CIN8, active compounds read low 0.981 | S. cerevisiae deletion strains, locus YGR078C, strain PAC10, active compounds read low 0.997 | [2] 1.04 | S. cerevisiae deletion strains, locus YHR087W, strain rtc3, active compounds read low 0.998 | [3] 0.993 | S. cerevisiae deletion strains, locus YJR043C, strain POL32, active compounds read low 1.02 | S. cerevisiae deletion strains, locus YJR075W, strain HOC1, active compounds read low 0.97 | S. cerevisiae deletion strains, locus YLR039C, strain RIC1, active compounds read low 0.973 | S. cerevisiae deletion strains, locus YLR058C, strain SHM2 (second series), active compounds read low 1 | S. cerevisiae deletion strains, locus YLR085C, strain ARP6, active compounds read low 0.951 | S. cerevisiae deletion strains, locus YLR262C, strain YPT6, active compounds read low 0.977 | S. cerevisiae deletion strains, locus YML094W, strain GIM5, active compounds read low 0.989 | S. cerevisiae deletion strains, locus YMR219W, strain ESC1, active compounds read low 1 | S. cerevisiae deletion strains, locus YMR263W, strain SAP30, active compounds read low 1.01 | S. cerevisiae deletion strains, locus YNL153C, strain GIM3, active compounds read low 1 | S. cerevisiae deletion strains, locus YNL298W, strain CLA4 (second series), active compounds read low 0.997 | S. cerevisiae deletion strains, locus YNL322C, strain KRE1, active compounds read low 0.99 | S. cerevisiae deletion strains, locus YNR030W, strain Alg12, active compounds read low 0.984 | S. cerevisiae deletion strains, locus YPL055C, strain LGE1, active compounds read low 1.03 | S. cerevisiae deletion strains, locus YPL241C, strain CIN2, active compounds read low 0.981 | S. cerevisiae deletion strains, locus YPR135W, strain CTF4, active compounds read low 1.05 | S. cerevisiae strains, strain wild type, active compounds read low 1.01

CC[C@]12C=CCN3CC[C@@]4(c5ccc(OC)cc5N(C)C4[C@@](O)(C(=O)OC)[C@@H]1OC(C)=O)[C@@H]32 (stereo partly drawn)
inactive: S. cerevisiae deletion strains, locus YAL021C, strain ccr4, active compounds read low 1.01 | S. cerevisiae deletion strains, locus YAL026C, strain drs2, active compounds read low 0.993 | S. cerevisiae deletion strains, locus YAL030W, strain snc1, active compounds read low 1.02 | S. cerevisiae deletion strains, locus YBL061C, strain skt5, active compounds read low 1.01 | S. cerevisiae deletion strains, locus YBR009C, strain hhf1, active compounds read low 1.01 | S. cerevisiae deletion strains, locus YBR023C, strain chs3, active compounds read low 1.01 | S. cerevisiae deletion strains, locus YBR171W, strain sec66, active compounds read low 0.995 | S. cerevisiae deletion strains, locus YBR231C, strain swc5, active compounds read low 0.996 | S. cerevisiae deletion strains, locus YBR279W, strain paf1, active compounds read low 1 | S. cerevisiae deletion strains, locus YCL011C, strain gbp2, active compounds read low 1.02 | S. cerevisiae deletion strains, locus YCL016C, strain dcc1, active compounds read low 0.988 | [1] 1.01 | S. cerevisiae deletion strains, locus YCL069W, strain vba3, active compounds read low 1 | S. cerevisiae deletion strains, locus YCR088W, strain abp1, active compounds read low 1 | S. cerevisiae deletion strains, locus YDL005C, strain med2, active compounds read low 0.992 | S. cerevisiae deletion strains, locus YDL040C, strain nat1, active compounds read low 1.02 | S. cerevisiae deletion strains, locus YDR001C, strain nth1, active compounds read low 1.02 | S. cerevisiae deletion strains, locus YDR069C, strain doa4, active compounds read low 0.989 | S. cerevisiae deletion strains, locus YDR137W, strain rgp1, active compounds read low 0.949 | S. cerevisiae deletion strains, locus YDR159W, strain sac3, active compounds read low 1 | S. cerevisiae deletion strains, locus YDR195W, strain ref2 1.01 | S. cerevisiae deletion strains, locus YDR297W, strain sur2, active compounds read low 0.996 | S. cerevisiae deletion strains, locus YDR334W, strain swr1, active compounds read low 1.04 | S. cerevisiae deletion strains, locus YDR335W, strain msn5, active compounds read low 1.01 | S. cerevisiae deletion strains, locus YDR392W, strain spt3, active compounds read low 0.943 | S. cerevisiae deletion strains, locus YEL003W, strain gim4, active compounds read low 1 | S. cerevisiae deletion strains, locus YEL037C, strain rad23, active compounds read low 1 | S. cerevisiae deletion strains, locus YEL061C, strain CIN8 (second series), active compounds read low 1.02 | S. cerevisiae deletion strains, locus YER015W, strain faa2, active compounds read low 1.01 | S. cerevisiae deletion strains, locus YER016W, strain bim1, active compounds read low 0.993 | S. cerevisiae deletion strains, locus YER111C, strain swi4, active compounds read low 0.981 | S. cerevisiae deletion strains, locus YER155C, strain BEM2 (second series), active compounds read low 0.973 | S. cerevisiae deletion strains, locus YFR010W, strain ubp6, active compounds read low 1 | S. cerevisiae deletion strains, locus YGL167C, strain pmr1, active compounds read low 0.992 | S. cerevisiae deletion strains, locus YGL173C, strain kem1, active compounds read low 0.998 | S. cerevisiae deletion strains, locus YGL227W, strain vid30, active compounds read low 0.989 | S. cerevisiae deletion strains, locus YGL240W, strain doc1, active compounds read low 1 | S. cerevisiae deletion strains, locus YGL253W, strain hxk2, active compounds read low 1.03 | S. cerevisiae deletion strains, locus YHR013C, strain ard1, active compounds read low 0.966 | S. cerevisiae deletion strains, locus YHR027C, strain rpn1, active compounds read low 1.01 | [2] 0.912 | S. cerevisiae deletion strains, locus YHR079C, strain IRE1, active compounds read low 0.924 | S. cerevisiae deletion strains, locus YHR142W, strain chs7, active compounds read low 1.04 | S. cerevisiae deletion strains, locus YJL092W, strain hpr5, active compounds read low 1.01 | S. cerevisiae deletion strains, locus YJL095W, strain BCK1 (second series), active compounds read low 1 | S. cerevisiae deletion strains, locus YJL095W, strain BCK1, active compounds read low 0.983 | S. cerevisiae deletion strains, locus YJL115W, strain asf1, active compounds read low 0.999 | S. cerevisiae deletion strains, locus YJL129C, strain trk1, active compounds read low 1.02 | S. cerevisiae deletion strains, locus YJL154C, strain vps35, active compounds read low 0.992 | S. cerevisiae deletion strains, locus YJL164C, strain tpk1, active compounds read low 1.01 | S. cerevisiae deletion strains, locus YJL166W, strain qcr8, active compounds read low 1.01 | [3] 1 | S. cerevisiae deletion strains, locus YJR066W, strain TOR1, active compounds read low 0.909 | S. cerevisiae deletion strains, locus YKL160W, strain elf1, active compounds read low 0.995 | S. cerevisiae deletion strains, locus YKR026C, strain gcn3, active compounds read low 1.01 | S. cerevisiae deletion strains, locus YKR091W, strain srl3, active compounds read low 0.992 | S. cerevisiae deletion strains, locus YLL001W, strain dnm1, active compounds read low 0.997 | S. cerevisiae deletion strains, locus YLL026W, active compounds read low 0.992 | S. cerevisiae deletion strains, locus YLL041C, strain sdh2, active compounds read low 1.01 | S. cerevisiae deletion strains, locus YLR027C, strain aat2, active compounds read low 1.01 | S. cerevisiae deletion strains, locus YLR113W, strain HOG1, active compounds read low 0.942 | S. cerevisiae deletion strains, locus YLR221C, strain rsa3, active compounds read low 0.999 | S. cerevisiae deletion strains, locus YLR258W, strain gsy2, active compounds read low 1.01 | S. cerevisiae deletion strains, locus YLR262C, strain YPT6 (second series), active compounds read low 0.927 | S. cerevisiae deletion strains, locus YLR320W, strain mms22, active compounds read low 0.97 | S. cerevisiae deletion strains, locus YLR342W, strain FKS1, active compounds read low 0.965 | S. cerevisiae deletion strains, locus YLR357W, strain rsc2, active compounds read low 1.02 | S. cerevisiae deletion strains, locus YLR370C, strain arc18, active compounds read low 1.01 | S. cerevisiae deletion strains, locus YLR384C, strain iki3, active compounds read low 1.01 | S. cerevisiae deletion strains, locus YML120C, strain ndi1, active compounds read low 0.994 | S. cerevisiae deletion strains, locus YMR058W, strain fet3, active compounds read low 1.04 | S. cerevisiae deletion strains, locus YMR125W, strain sto1, active compounds read low 1.03 | S. cerevisiae deletion strains, locus YMR129W, active compounds read low 1 | S. cerevisiae deletion strains, locus YMR205C, strain PFK2, active compounds read low 1.01 | S. cerevisiae deletion strains, locus YMR231W, strain pep5, active compounds read low 0.993 | S. cerevisiae deletion strains, locus YNL071W, strain lat1, active compounds read low 0.985 | S. cerevisiae deletion strains, locus YNL183C, strain NPR1, active compounds read low 0.961 | S. cerevisiae deletion strains, locus YNL209W, strain ssb2, active compounds read low 1.01 | S. cerevisiae deletion strains, locus YNL248C, strain rpa49, active compounds read low 0.982 | S. cerevisiae deletion strains, locus YNL322C, strain KRE1 (second series), active compounds read low 0.987 | S. cerevisiae deletion strains, locus YNR049C, strain mso1, active compounds read low 1.01 | S. cerevisiae deletion strains, locus YOR001W, strain rrp6, active compounds read low 1.01 | S. cerevisiae deletion strains, locus YOR070C, strain gyp1, active compounds read low 1 | S. cerevisiae deletion strains, locus YOR080W, strain dia2, active compounds read low 1 | S. cerevisiae deletion strains, locus YOR083W, strain WHI5, active compounds read low 0.934 | S. cerevisiae deletion strains, locus YOR106W, strain vam3, active compounds read low 0.994 | S. cerevisiae deletion strains, locus YOR231W, strain MKK1, active compounds read low 0.928 | S. cerevisiae deletion strains, locus YOR265W, strain rbl2, active compounds read low 1.01 | S. cerevisiae deletion strains, locus YOR270C, strain vph1, active compounds read low 0.934 | S. cerevisiae deletion strains, locus YOR290C, strain snf2, active compounds read low 0.999 | S. cerevisiae deletion strains, locus YPL051W, strain arl3, active compounds read low 0.984 | S. cerevisiae deletion strains, locus YPL078C, strain atp4, active compounds read low 0.989 | S. cerevisiae deletion strains, locus YPL106C, strain sse1, active compounds read low 0.988 | S. cerevisiae deletion strains, locus YPL240C, strain hsp82, active compounds read low 1 | S. cerevisiae deletion strains, locus YPL256C, strain CLN2, active compounds read low 0.923
